Data on 39 compounds can be found in the supplement of paper PMC7156485.

Several values for one entry are separate records, joined by “and”; a condition that tells them apart may be missing. Identical values can stand only once. ± gives the standard deviation of the averaged measurements.
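Also: TDF denotes transformed human dermal fibroblasts of mesenchymal origin.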

For one assay, the system named is HCC1569. The assay is described as follows: cell number relative to DMSO (% of DMSO); higher = more cells (less growth inhibition / toxicity). To be noted: concentration: 10 µM; 24 h. Summed up:
(§1)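 H1.0 nuclear intensity or cell number is expressed as percent of the plate control, with the median of replicates taken. HCC1569 and TDF cells were treated with compounds at 10 µM for 24 h at 37 °C, in triplicate, then fixed and immunostained for H1.0 with DAPI as a nuclear stain. HCC1569 values were smoothed to correct for positional effects.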
In the case of `CON=C(C(=O)NC1C(=O)N2C(C(=O)[O-])=C(CSc3nc(=O)c([O-])nn3C)CSC12)c1csc(N)n1.[Na+].[Na+]` (stereo not drawn) [Ceftriaxone sodium], the cell number worked out at 101.

Consider `C1COC(NC(C2CC2)C2CC2)=N1` [Rilmenidine hemifumarate], for which the cell number stood at 95.7.

The compound `CCN(Cc1ccncc1)C(=O)C(CO)c1ccccc1` (stereo not drawn) [Tropicamide] registered a cell number of 104 ± 5.5.

`Cn1c(=O)c(-c2c(Cl)cccc2Cl)cc2cnc(Nc3ccc(N4CCOCC4)cc3)nc21`: the cell number was determined as 52.7.

The compound `CCN1CCN(C(=O)NC(C(=O)NC2C(=O)N3C2SC(C)(C)C3C(=O)O)c2ccccc2)C(=O)C1=O` (stereo not drawn) [Piperacillin] showed a cell number of 101.

As to `O=C(NCCNCC(O)COc1ccc(O)cc1)N1CCOCC1.O=C(O)C=CC(=O)O` (stereo not drawn) [Xamoterol hemifumarate], the cell number was 104.

On to `C[C@H](N[C@@H](CCc1ccccc1)C(=O)O)C(=O)N1CCC[C@H]1C(=O)O.O.O`, for which the cell number worked out at 102.

Consider `CN(C)CCn1cc(S(=O)(=O)c2cccc(F)c2)c2cccnc21`, for which the cell number amounted to 99.5.

For `Cc1cccc(-c2[nH]c(C(C)(C)C)nc2-c2ccc3c(c2)OCO3)n1.Cl` [TGF-b RI Inhibitor III], the cell number is 96.3.

As for `CCC(CO)Nc1nc(NCc2ccccc2)c2ncn(C(C)C)c2n1` (stereo not drawn) [Roscovitine], the cell number turned out to be 93.4.

Take `COC1CC(OC2C(C)C(=O)OC(C)C(C)C(OC(C)=O)C(C)C(=O)C3(CO3)CC(C)C(OC3OC(C)CC(N(C)C)C3OC(C)=O)C2C)OC(C)C1OC(C)=O` (stereo not drawn) [Troleandomycin]: the cell number came out at 102 ± 2.6.

For the compound `O=C(O)c1cn(C2CC2)c2cc(N3CCNCC3)c(F)cc2c1=O` [Ciprofloxacin], the cell number was 105.

Compound `COc1ccc2c3c1OC1CC(O)C=CC31CCN(C)C2` (stereo not drawn) [Galanthamine] gave a cell number of 101.

As to `CCCOc1ccccc1-c1nc2[nH][nH]nc-2c(=O)n1` [Zaprinast], the cell number amounted to 100.3 ± 0.47.

`COc1cc2c(CCNC(C)=O)c[nH]c2cc1O` [6-Hydroxymelatonin]: the cell number came to 100.

In turn, `Cn1c(=O)c2[nH]cnc2n(C)c1=O` [Theophylline] had a cell number of 100.

The compound `CCN(CC)CCCCN1c2ccccc2Oc2ccc(Cl)cc21.Cl` [Akt Inhibitor X] registered a cell number of 83.

As for `NCCCC(=O)O`, the cell number worked out at 109.

The compound `CCCCCCCCC=CCCCCCCCCC(=O)O` [10(E)-Nonadecenoic acid] returned a cell number of 96.1.

In turn, `CC(=O)SC1CC2=CC(=O)CCC2(C)C2CCC3(C)C(CCC34CCC(=O)O4)C12` (stereo not drawn) [Spironolactone] yielded a cell number of 99.1 ± 3.8.

Compound `COc1ccccc1Oc1c(NS(=O)(=O)c2ccc(C(C)(C)C)cc2)nc(-c2ncccn2)nc1OCCO` [Bosentan] gave a cell number of 99.5.

Regarding `O=C(O)c1ccc(-c2c[nH]c3ncc(-c4ccccc4)cc23)cc1C1CCCC1`, the cell number is 71.1 and 70.9.

In turn, `COc1ccc2nc(S(=O)Cc3ncc(C)c(OC)c3C)[nH]c2c1` (stereo not drawn) [Omeprazole] showed a cell number of 100.

The compound `O=C(NCCO)c1cccc(-c2cc(Nc3ccc(OC(F)(F)F)cc3)ncn2)c1` showed a cell number of 91.1.

Take `CC(C)c1cc(/C=C(\C#N)C(=O)NCCCc2ccccc2)cc(C(C)C)c1O`: the cell number came out at 89.5.

`N[C@H](CO)C(=O)O` [D-Serine] yielded a cell number of 104.

In the case of `CC(=O)c1ccc2c(c1)[C@H](NC(=O)c1ccc(F)c(Cl)c1)[C@H](O)C(C)(C)O2`, the cell number was determined as 97.4.

Consider `CC(=O)O.NC(N)=NN=Cc1c(Cl)cccc1Cl` [Guanabenz acetate], for which the cell number was determined as 104.

`CCCCS(=N)(=O)CCC(N)C(=O)O` (stereo not drawn) [Buthionine sulfoximine] gave a cell number of 95.9.

Take `O=C(/C=C/c1cccnc1)NCCCCC1CCN(C(=O)c2ccccc2)CC1`: the cell number was determined as 106.

Take `CC(N)=O` [Acetamide]: the cell number turned out to be 113.

With `O=C1OC(CN2CCOCC2)CN1/N=C/c1ccc([N+](=O)[O-])o1` (stereo not drawn), the cell number stood at 102.

In the case of `N[C@@H](COP(=O)(O)O)C(=O)O` [O-Phospho-L-serine], the cell number worked out at 99.1.

`CNC1C(O)C(NC)C2OC3(O)C(=O)CC(C)OC3OC2C1O.Cl.Cl` (stereo not drawn) [Spectinomycin.2HCl] gave a cell number of 98.8.

`CS(=O)(=O)O.Cc1ccc(NC(=O)c2ccc(CN3CCN(C)CC3)cc2)cc1Nc1nccc(-c2cccnc2)n1` [Imatinib] yielded a cell number of 93.4.

The compound `CCCOc1ccc2nc(NC(=O)OC)[nH]c2c1` [Oxibendazole] registered a cell number of 62.8.

Turning to `CN1C(C)(C)CCCC1(C)C.O=C(O)C(O)C(O)C(=O)O` [Pempidine tartrate], the cell number turned out to be 105.

`CC(C)(C)NCC(O)COc1nsnc1N1CCOCC1.O=C(O)C=CC(=O)O` [(S)-Timolol maleate] had a cell number of 106.

On to `COc1cc2ncc(-c3ccccc3)nc2cc1OC` [Tyrphostin AG 1296], for which the cell number came out at 98.1.

The test system of another assay is TDF. Described as above. The conditions noted are these: concentration: 10 µM; 24 h. In a few lines: as §1
The compound `CON=C(C(=O)NC1C(=O)N2C(C(=O)[O-])=C(CSc3nc(=O)c([O-])nn3C)CSC12)c1csc(N)n1.[Na+].[Na+]` (stereo not drawn) [Ceftriaxone sodium] had a cell number of 99.8.

For the compound `C1COC(NC(C2CC2)C2CC2)=N1` [Rilmenidine hemifumarate], the cell number turned out to be 108.

With `CCN(Cc1ccncc1)C(=O)C(CO)c1ccccc1` (stereo not drawn) [Tropicamide], the cell number is 105 ± 8.1.

With `Cn1c(=O)c(-c2c(Cl)cccc2Cl)cc2cnc(Nc3ccc(N4CCOCC4)cc3)nc21`, the cell number came out at 21.9.

In turn, `CCN1CCN(C(=O)NC(C(=O)NC2C(=O)N3C2SC(C)(C)C3C(=O)O)c2ccccc2)C(=O)C1=O` (stereo not drawn) [Piperacillin] came in with a cell number of 100.

Compound `O=C(NCCNCC(O)COc1ccc(O)cc1)N1CCOCC1.O=C(O)C=CC(=O)O` (stereo not drawn) [Xamoterol hemifumarate] showed a cell number of 98.5.

For the compound `C[C@H](N[C@@H](CCc1ccccc1)C(=O)O)C(=O)N1CCC[C@H]1C(=O)O.O.O`, the cell number turned out to be 94.9.

On to `CN(C)CCn1cc(S(=O)(=O)c2cccc(F)c2)c2cccnc21`, for which the cell number worked out at 74.4.

The compound `Cc1cccc(-c2[nH]c(C(C)(C)C)nc2-c2ccc3c(c2)OCO3)n1.Cl` [TGF-b RI Inhibitor III] showed a cell number of 84.

For the compound `CCC(CO)Nc1nc(NCc2ccccc2)c2ncn(C(C)C)c2n1` (stereo not drawn) [Roscovitine], the cell number worked out at 99.

On to `COC1CC(OC2C(C)C(=O)OC(C)C(C)C(OC(C)=O)C(C)C(=O)C3(CO3)CC(C)C(OC3OC(C)CC(N(C)C)C3OC(C)=O)C2C)OC(C)C1OC(C)=O` (stereo not drawn) [Troleandomycin], for which the cell number turned out to be 108.1 ± 0.42.

`O=C(O)c1cn(C2CC2)c2cc(N3CCNCC3)c(F)cc2c1=O` [Ciprofloxacin] returned a cell number of 107.

`COc1ccc2c3c1OC1CC(O)C=CC31CCN(C)C2` (stereo not drawn) [Galanthamine] yielded a cell number of 110.

In the case of `CCCOc1ccccc1-c1nc2[nH][nH]nc-2c(=O)n1` [Zaprinast], the cell number was 113 ± 8.6.

Turning to `COc1cc2c(CCNC(C)=O)c[nH]c2cc1O` [6-Hydroxymelatonin], the cell number is 110.

`Cn1c(=O)c2[nH]cnc2n(C)c1=O` [Theophylline] came in with a cell number of 95.5.

`CCN(CC)CCCCN1c2ccccc2Oc2ccc(Cl)cc21.Cl` [Akt Inhibitor X] returned a cell number of 87.1.

In turn, `NCCCC(=O)O` had a cell number of 106.

In turn, `CCCCCCCCC=CCCCCCCCCC(=O)O` [10(E)-Nonadecenoic acid] had a cell number of 98.8.

In the case of `CC(=O)SC1CC2=CC(=O)CCC2(C)C2CCC3(C)C(CCC34CCC(=O)O4)C12` (stereo not drawn) [Spironolactone], the cell number worked out at 105 ± 7.3.

In turn, `COc1ccccc1Oc1c(NS(=O)(=O)c2ccc(C(C)(C)C)cc2)nc(-c2ncccn2)nc1OCCO` [Bosentan] showed a cell number of 98.2.

Regarding `O=C(O)c1ccc(-c2c[nH]c3ncc(-c4ccccc4)cc23)cc1C1CCCC1`, the cell number is 69.4 and 71.3.

For the compound `COc1ccc2nc(S(=O)Cc3ncc(C)c(OC)c3C)[nH]c2c1` (stereo not drawn) [Omeprazole], the cell number stood at 102.

For `O=C(NCCO)c1cccc(-c2cc(Nc3ccc(OC(F)(F)F)cc3)ncn2)c1`, the cell number is 94.8.

`CC(C)c1cc(/C=C(\C#N)C(=O)NCCCc2ccccc2)cc(C(C)C)c1O`: the cell number worked out at 81.8.

In turn, `N[C@H](CO)C(=O)O` [D-Serine] registered a cell number of 112.

For the compound `CC(=O)c1ccc2c(c1)[C@H](NC(=O)c1ccc(F)c(Cl)c1)[C@H](O)C(C)(C)O2`, the cell number is 98.

`CC(=O)O.NC(N)=NN=Cc1c(Cl)cccc1Cl` [Guanabenz acetate] had a cell number of 98.

With `CCCCS(=N)(=O)CCC(N)C(=O)O` (stereo not drawn) [Buthionine sulfoximine], the cell number was 116.

For the compound `O=C(/C=C/c1cccnc1)NCCCCC1CCN(C(=O)c2ccccc2)CC1`, the cell number worked out at 107.

On to `CC(N)=O` [Acetamide], for which the cell number was 103.

The compound `O=C1OC(CN2CCOCC2)CN1/N=C/c1ccc([N+](=O)[O-])o1` (stereo not drawn) displayed a cell number of 96.5.

In the case of `N[C@@H](COP(=O)(O)O)C(=O)O` [O-Phospho-L-serine], the cell number was determined as 101.

`CNC1C(O)C(NC)C2OC3(O)C(=O)CC(C)OC3OC2C1O.Cl.Cl` (stereo not drawn) [Spectinomycin.2HCl]: the cell number came to 106.

The compound `CS(=O)(=O)O.Cc1ccc(NC(=O)c2ccc(CN3CCN(C)CC3)cc2)cc1Nc1nccc(-c2cccnc2)n1` [Imatinib] showed a cell number of 95.8.

The compound `CCCOc1ccc2nc(NC(=O)OC)[nH]c2c1` [Oxibendazole] had a cell number of 9.31.

In turn, `CN1C(C)(C)CCCC1(C)C.O=C(O)C(O)C(O)C(=O)O` [Pempidine tartrate] gave a cell number of 94.9.

In turn, `CC(C)(C)NCC(O)COc1nsnc1N1CCOCC1.O=C(O)C=CC(=O)O` [(S)-Timolol maleate] displayed a cell number of 105.

For the compound `COc1cc2ncc(-c3ccccc3)nc2cc1OC` [Tyrphostin AG 1296], the cell number came out at 106.
